Test results reported in PubChem BioAssay AID1159580 (chemical genetic matrix, 2015).
Among all 5,500 compounds or so, about 2,000 (36%) were called active. Roughly 18% stayed inconclusive and do not appear here. No stated cut-off is given here; in the data, active means normalized growth mostly below about 0.91 (no sharp cut-off); inconclusive means no clear call, values can overlap the other calls; inactive means mostly above about 0.92. This is one part of the list.

Experiment: chemical genetic growth profiling, strain panel (AID 1159580);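 further: tested at 20 µM; growth read once vehicle control cultures reached saturation at 30 °C; 1 = growth at the plate median or of vehicle wells; lower values mean less growth of the strain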
Conditions: growth OD
[1] = S. cerevisiae deletion strains, locus YGR078C, strain PAC10, active compounds read low
[2] = S. cerevisiae deletion strains, locus YPL055C, strain LGE1, active compounds read low
[3] = S. cerevisiae deletion strains, locus YPL241C, strain CIN2, active compounds read low

Measured: normalized growth

CC12CCC(C1)C(C)(C)C2NC(=O)c1cccs1 (stereo not given)
inactive: S. cerevisiae deletion strains, locus YAL013W, strain DEP1, active compounds read low 0.976 | S. cerevisiae deletion strains, locus YBR229C, strain ROT2, active compounds read low 1.01 | S. cerevisiae deletion strains, locus YDL101C, strain DUN1, active compounds read low 0.995 | S. cerevisiae deletion strains, locus YDL134C, strain PPH21, active compounds read low 0.991 | S. cerevisiae deletion strains, locus YDR150W, strain NUM1, active compounds read low 0.907 | S. cerevisiae deletion strains, locus YEL061C, strain CIN8, active compounds read low 1.02 | [1] 0.98 | S. cerevisiae deletion strains, locus YHR030C, strain SLT2, active compounds read low 0.848 | S. cerevisiae deletion strains, locus YHR087W, strain rtc3, active compounds read low 0.983 | S. cerevisiae deletion strains, locus YJL187C, strain SWE1, active compounds read low 0.992 | S. cerevisiae deletion strains, locus YJR043C, strain POL32, active compounds read low 0.956 | S. cerevisiae deletion strains, locus YJR075W, strain HOC1, active compounds read low 0.97 | S. cerevisiae deletion strains, locus YLR039C, strain RIC1, active compounds read low 1.03 | S. cerevisiae deletion strains, locus YLR058C, strain SHM2 (second series), active compounds read low 0.994 | S. cerevisiae deletion strains, locus YLR085C, strain ARP6, active compounds read low 0.944 | S. cerevisiae deletion strains, locus YLR262C, strain YPT6, active compounds read low 1.03 | S. cerevisiae deletion strains, locus YML094W, strain GIM5, active compounds read low 0.976 | S. cerevisiae deletion strains, locus YMR219W, strain ESC1, active compounds read low 0.988 | S. cerevisiae deletion strains, locus YMR263W, strain SAP30, active compounds read low 0.942 | S. cerevisiae deletion strains, locus YMR307W, strain GAS1, active compounds read low 0.834 | S. cerevisiae deletion strains, locus YNL153C, strain GIM3, active compounds read low 1 | S. cerevisiae deletion strains, locus YNL298W, strain CLA4 (second series), active compounds read low 0.983 | S. cerevisiae deletion strains, locus YNL322C, strain KRE1, active compounds read low 0.987 | S. cerevisiae deletion strains, locus YNR030W, strain Alg12, active compounds read low 0.995 | S. cerevisiae deletion strains, locus YOL006C, strain TOP1, active compounds read low 0.924 | [2] 0.968 | [3] 0.976 | S. cerevisiae deletion strains, locus YPR135W, strain CTF4, active compounds read low 0.858 | S. cerevisiae strains, strain wild type, active compounds read low 0.954

CC[N+](C)(C)Cc1ccccc1Br
inactive: S. cerevisiae deletion strains, locus YAL040C, strain CLN3, active compounds read low 0.99 | S. cerevisiae deletion strains, locus YCL061C, strain MRC1 (second series), active compounds read low 1.01 | S. cerevisiae deletion strains, locus YDR363W, strain ESC2, active compounds read low 0.991 | S. cerevisiae deletion strains, locus YER002W, strain NOP16, active compounds read low 0.993 | [1] 0.99 | S. cerevisiae deletion strains, locus YNL175C, strain NOP13, active compounds read low 1.01 | S. cerevisiae deletion strains, locus YNL197C, strain WHI3, active compounds read low 1.01 | S. cerevisiae deletion strains, locus YNL224C, strain SQS1, active compounds read low 0.983 | S. cerevisiae deletion strains, locus YOR083W, strain WHI5 (second series), active compounds read low 0.974 | [2] 0.999 | [3] 1.01
